# ± gives the standard deviation of the averaged measurements.
# What was measured:
# Assay in all cases: relative enzymatic activity vs untreated control (fraction); higher = less inhibition
# Settings in all cases: 100 µM; incubation time: 2 h at 37 C
# DNA gyrase = tested on: DNA gyrase
# Method: (§1)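 In vitro enzymatic inhibition assays (ProFoldin kits) for 12 purified essential E. coli enzymes or complexes, each treated with 218 active antibacterial compounds at 100 µM for 2 h at 37°C. Read-outs were fluorescence or absorbance (phosphate detection, dye binding), converted to activity via standard curves and expressed relative to untreated DMSO controls.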
# DNA helicase = DNA helicase (UniProt P0ACB1)
# Method: as §1
# DNA ligase = DNA ligase (UniProt B1XA82)
# Method: as §1
# DNA polymerase = DNA polymerase (UniProt P10443)
# Method: as §1
# DNA primase = DNA primase (UniProt P0ABS7)
# Method: as §1
# GlmU = GlmU (UniProt A7ZTU1)
# Method: as §1
# Guanlyate kinase = Guanlyate kinase (UniProt Q0TBG1)
# Method: as §1
# MurA = MurA (UniProt Q3YX52)
# Method: as §1
# MurD = molecular target: T1, MurD (UniProt P14900)
# T1 sequence (whole entry): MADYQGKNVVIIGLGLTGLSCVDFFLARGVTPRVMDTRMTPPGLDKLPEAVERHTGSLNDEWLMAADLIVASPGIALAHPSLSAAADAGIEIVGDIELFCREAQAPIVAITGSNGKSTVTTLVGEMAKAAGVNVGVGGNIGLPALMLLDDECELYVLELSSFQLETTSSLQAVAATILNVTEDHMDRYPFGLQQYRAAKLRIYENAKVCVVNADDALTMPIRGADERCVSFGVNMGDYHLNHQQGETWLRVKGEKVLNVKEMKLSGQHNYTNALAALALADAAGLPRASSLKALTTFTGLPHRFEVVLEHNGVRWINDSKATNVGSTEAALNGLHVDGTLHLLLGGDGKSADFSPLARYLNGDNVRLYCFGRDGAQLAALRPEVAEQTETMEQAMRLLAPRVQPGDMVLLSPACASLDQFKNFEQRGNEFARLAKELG
# Method: as §1
# MurF = molecular target: T2, MurF (UniProt P11880)
# T2 sequence (whole entry): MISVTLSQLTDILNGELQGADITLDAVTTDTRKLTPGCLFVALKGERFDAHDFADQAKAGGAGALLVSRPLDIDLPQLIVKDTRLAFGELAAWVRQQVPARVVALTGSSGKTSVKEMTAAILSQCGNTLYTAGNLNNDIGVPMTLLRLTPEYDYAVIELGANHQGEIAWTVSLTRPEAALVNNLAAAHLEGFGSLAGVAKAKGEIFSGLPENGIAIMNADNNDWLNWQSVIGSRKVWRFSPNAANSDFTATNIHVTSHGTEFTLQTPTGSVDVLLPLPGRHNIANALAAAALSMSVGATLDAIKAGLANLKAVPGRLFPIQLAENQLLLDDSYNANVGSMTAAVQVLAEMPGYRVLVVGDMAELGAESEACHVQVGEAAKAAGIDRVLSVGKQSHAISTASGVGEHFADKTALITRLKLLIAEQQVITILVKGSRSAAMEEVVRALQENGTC
# Method: as §1
# RNA polymerase = tested on: RNA polymerase
# Method: as §1
# DNA ligase, sequence (B1XA82 whole entry): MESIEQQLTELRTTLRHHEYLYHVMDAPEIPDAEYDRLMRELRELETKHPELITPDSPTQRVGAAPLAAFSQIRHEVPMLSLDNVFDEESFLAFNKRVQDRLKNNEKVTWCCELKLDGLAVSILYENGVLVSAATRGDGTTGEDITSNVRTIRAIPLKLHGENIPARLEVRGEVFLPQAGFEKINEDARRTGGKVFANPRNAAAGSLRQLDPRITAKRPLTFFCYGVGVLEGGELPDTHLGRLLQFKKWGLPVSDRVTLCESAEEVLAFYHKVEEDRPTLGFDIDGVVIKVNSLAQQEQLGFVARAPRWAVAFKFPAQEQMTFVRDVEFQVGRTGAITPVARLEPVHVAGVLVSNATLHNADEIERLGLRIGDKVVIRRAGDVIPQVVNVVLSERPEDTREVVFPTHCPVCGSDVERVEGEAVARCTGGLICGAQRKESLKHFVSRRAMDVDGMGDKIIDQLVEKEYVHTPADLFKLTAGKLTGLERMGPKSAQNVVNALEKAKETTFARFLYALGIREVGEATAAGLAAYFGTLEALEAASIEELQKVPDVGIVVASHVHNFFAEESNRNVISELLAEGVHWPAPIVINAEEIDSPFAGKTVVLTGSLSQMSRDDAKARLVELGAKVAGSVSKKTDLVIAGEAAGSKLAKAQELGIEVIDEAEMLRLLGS
# DNA polymerase, sequence (P10443 whole entry): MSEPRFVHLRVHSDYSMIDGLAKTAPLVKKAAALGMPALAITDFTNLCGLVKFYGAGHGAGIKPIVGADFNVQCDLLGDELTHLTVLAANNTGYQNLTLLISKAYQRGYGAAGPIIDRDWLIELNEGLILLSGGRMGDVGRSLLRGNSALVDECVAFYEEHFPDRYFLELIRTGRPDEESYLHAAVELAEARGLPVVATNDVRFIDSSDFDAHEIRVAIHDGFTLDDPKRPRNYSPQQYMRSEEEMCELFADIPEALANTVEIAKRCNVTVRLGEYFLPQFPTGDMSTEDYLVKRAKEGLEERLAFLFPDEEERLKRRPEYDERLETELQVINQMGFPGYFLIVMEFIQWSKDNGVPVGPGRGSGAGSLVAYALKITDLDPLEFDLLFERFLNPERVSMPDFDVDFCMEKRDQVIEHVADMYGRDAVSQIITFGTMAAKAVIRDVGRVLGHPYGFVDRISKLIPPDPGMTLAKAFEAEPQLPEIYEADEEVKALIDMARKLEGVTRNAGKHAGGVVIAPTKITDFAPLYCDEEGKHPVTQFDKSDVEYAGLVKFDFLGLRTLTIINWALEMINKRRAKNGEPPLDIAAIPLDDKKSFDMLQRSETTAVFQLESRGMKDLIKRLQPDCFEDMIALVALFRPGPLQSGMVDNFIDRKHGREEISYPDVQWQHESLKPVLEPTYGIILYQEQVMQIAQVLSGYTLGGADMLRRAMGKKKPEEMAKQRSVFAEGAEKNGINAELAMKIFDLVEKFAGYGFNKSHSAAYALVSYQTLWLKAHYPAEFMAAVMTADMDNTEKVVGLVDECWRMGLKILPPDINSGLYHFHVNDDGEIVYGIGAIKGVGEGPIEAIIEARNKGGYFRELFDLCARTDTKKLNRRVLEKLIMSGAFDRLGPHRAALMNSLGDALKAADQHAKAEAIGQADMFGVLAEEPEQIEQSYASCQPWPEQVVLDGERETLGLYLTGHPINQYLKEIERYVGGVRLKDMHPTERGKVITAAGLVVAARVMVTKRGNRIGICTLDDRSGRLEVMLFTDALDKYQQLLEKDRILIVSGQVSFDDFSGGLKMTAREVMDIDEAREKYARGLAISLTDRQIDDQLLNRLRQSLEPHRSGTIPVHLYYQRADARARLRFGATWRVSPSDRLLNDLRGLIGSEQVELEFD
# MurA, sequence (Q3YX52 whole entry): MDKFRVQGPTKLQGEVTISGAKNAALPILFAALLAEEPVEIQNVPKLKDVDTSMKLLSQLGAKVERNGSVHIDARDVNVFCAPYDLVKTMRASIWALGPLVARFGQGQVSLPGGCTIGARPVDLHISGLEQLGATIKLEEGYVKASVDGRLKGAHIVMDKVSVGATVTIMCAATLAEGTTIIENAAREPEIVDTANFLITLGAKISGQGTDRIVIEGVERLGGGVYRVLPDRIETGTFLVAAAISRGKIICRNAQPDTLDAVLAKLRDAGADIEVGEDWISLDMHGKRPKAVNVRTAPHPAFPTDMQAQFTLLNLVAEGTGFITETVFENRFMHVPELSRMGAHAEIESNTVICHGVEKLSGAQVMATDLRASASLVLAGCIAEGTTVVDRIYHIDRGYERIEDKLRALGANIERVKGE
# DNA helicase, sequence (P0ACB1 whole entry): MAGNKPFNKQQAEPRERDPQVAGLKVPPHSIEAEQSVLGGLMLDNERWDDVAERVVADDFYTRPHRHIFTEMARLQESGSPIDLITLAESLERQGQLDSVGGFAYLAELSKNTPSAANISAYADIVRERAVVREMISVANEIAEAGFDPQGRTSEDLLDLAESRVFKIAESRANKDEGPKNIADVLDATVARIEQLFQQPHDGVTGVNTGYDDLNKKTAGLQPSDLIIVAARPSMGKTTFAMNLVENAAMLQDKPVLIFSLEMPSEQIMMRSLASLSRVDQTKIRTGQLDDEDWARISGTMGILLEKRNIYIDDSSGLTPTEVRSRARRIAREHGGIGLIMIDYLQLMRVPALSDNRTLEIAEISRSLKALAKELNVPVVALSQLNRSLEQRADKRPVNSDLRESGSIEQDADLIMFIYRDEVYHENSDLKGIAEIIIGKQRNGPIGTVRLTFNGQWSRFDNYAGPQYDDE
# Guanlyate kinase, sequence (Q0TBG1 whole entry): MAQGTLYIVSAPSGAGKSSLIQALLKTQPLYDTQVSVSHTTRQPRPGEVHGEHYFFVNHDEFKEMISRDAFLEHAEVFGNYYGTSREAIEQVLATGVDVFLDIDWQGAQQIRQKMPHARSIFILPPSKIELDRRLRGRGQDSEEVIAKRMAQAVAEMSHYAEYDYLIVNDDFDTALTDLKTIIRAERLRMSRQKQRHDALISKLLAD
# DNA primase, sequence (P0ABS7 whole entry): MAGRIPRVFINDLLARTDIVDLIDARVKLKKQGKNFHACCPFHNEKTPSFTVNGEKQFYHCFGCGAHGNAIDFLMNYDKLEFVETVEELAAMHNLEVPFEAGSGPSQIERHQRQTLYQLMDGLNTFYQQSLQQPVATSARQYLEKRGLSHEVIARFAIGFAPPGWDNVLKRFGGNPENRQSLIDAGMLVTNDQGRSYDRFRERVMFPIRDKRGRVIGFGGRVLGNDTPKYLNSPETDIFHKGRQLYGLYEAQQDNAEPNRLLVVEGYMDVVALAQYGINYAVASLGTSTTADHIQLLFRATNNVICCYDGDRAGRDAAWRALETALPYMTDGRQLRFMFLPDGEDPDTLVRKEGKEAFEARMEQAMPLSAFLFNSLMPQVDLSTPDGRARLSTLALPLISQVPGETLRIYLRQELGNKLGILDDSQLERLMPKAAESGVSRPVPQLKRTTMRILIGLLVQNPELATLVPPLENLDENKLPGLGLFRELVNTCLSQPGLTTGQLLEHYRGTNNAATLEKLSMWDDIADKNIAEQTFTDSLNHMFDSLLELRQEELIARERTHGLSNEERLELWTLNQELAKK
# GlmU, sequence (A7ZTU1 whole entry, looked up): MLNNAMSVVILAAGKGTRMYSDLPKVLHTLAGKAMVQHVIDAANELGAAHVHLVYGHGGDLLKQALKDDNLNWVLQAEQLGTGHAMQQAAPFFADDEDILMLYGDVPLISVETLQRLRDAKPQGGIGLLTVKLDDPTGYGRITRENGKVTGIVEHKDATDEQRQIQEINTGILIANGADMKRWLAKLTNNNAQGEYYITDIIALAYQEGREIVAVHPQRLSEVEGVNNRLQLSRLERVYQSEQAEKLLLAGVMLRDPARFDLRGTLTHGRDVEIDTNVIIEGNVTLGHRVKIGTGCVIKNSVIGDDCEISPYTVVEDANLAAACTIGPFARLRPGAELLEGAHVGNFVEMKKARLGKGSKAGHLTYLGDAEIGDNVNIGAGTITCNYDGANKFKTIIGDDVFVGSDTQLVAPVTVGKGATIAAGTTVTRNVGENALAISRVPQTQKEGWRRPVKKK
Compound,relative enzymatic activity (DNA gyrase),relative enzymatic activity (DNA helicase),relative enzymatic activity (DNA ligase),relative enzymatic activity (DNA polymerase),relative enzymatic activity (DNA primase),relative enzymatic activity (GlmU),relative enzymatic activity (Guanlyate kinase),relative enzymatic activity (MurA),relative enzymatic activity (MurD),relative enzymatic activity (MurF),relative enzymatic activity (RNA polymerase)
CCCN1C[C@H](C)[C@@H](O)[C@](C)(O)[C@@H](CC)OC(=O)[C@H](C)[C@@H](O[C@H]2C[C@@](C)(OC)[C@@H](O)[C@H](C)O2)[C@H](C)[C@@H](O[C@@H]2O[C@H](C)C[C@H](N(C)C)[C@H]2O)[C@](C)(O)C[C@H]1C,0.764 ± 0.38,0.556 ± 0.17,0.802 ± 0.014,1.09 ± 0.11,0.868 ± 0.012,1.073 ± 0.0078,0.858 ± 0.12,0.761 ± 0.074,0.596 ± 0.42,0.968 ± 0.17,0.766 ± 0.12
CCCC[P+](CCCC)(CCCC)Cc1ccc(NC(=O)[C@H](Cc2ccc3ccccc3c2)N/C(=N/C2CCCCC2)NC2CCCCC2)cc1,0.00696 ± 0.0098,0.0186 ± 0.0015,1.08 ± 0.094,0.73 ± 0.026,0.595 ± 0.0097,0.134 ± 0.011,0.223 ± 0.023,0.0355 ± 0.0073,0.167 ± 0.12,0.108 ± 0.017,0.346 ± 0.01
CCn1cc(C(=O)O)c(=O)c2cc(F)c(N3CCNCC3)nc21,0.00427 ± 0.006,0.582 ± 0.19,1.03 ± 0.25,0.579 ± 0.52,0.684 ± 0.19,1 ± 0.017,0.761 ± 0.07,0.839 ± 0.13,0.573 ± 0.39,0.982 ± 0.23,0.833 ± 0.03
Cc1cc(C(C)(C)CC(C)(C)C)ccc1OCCOCC[N+](C)(C)Cc1ccccc1.[Cl-],0.0681 ± 0.096,0.0148 ± 0.0016,1.09 ± 0.19,0.247 ± 0.011,0.55 ± 0.034,0.409 ± 0.4,0.428 ± 0.034,0.0365 ± 0.0028,0.0983 ± 0.021,0.477 ± 0.33,0.664 ± 0.036
O=C(NC(CO)C(O)c1ccc([N+](=O)[O-])cc1)C(Cl)Cl (centres undefined),1.08 ± 0.086,0.453 ± 0.012,0.947 ± 0.19,1.34 ± 0.4,0.725 ± 0.2,0.972 ± 0.052,1.04 ± 0.047,0.8 ± 0.18,0.548 ± 0.34,0.96 ± 0.2,0.86 ± 0.028
CON=C(C(=O)NC1C(=O)N2C(C(=O)[O-])=C(COC(N)=O)CSC12)c1ccco1.[Na+] (centres undefined),1.06 ± 0.11,0.47 ± 0.024,1.36 ± 0.18,1.12 ± 0.2,0.69 ± 0.18,1.12 ± 0.054,0.9 ± 0.019,0.117 ± 0.034,0.72 ± 0.49,1.02 ± 0.23,0.866 ± 0.088
Cn1cc(-c2[nH]c3cc(NC(=O)[C@H](N)C4CCCCC4)cc4c3c2C=NNC4=O)cn1,0.0124 ± 0.018,0.0463 ± 0.061,0.703 ± 0.085,0.083 ± 0.099,≤ 0,0.899 ± 0.013,0.0166 ± 0.0039,0.348 ± 0.12,0.599 ± 0.43,1.13 ± 0.017,0.191 ± 0.029
Cc1cn([C@H]2C[C@H](N=[N+]=[N-])[C@@H](CO)O2)c(=O)[nH]c1=O,0.52 ± 0.49,0.626 ± 0.26,0.932 ± 0.15,1.04 ± 0.19,0.733 ± 0.041,0.944 ± 0.04,0.885 ± 0.024,0.712 ± 0.092,0.491 ± 0.63,0.944 ± 0.18,0.778 ± 0.13
COC(=O)N/N=C/c1ccc([N+](=O)[O-])o1,0.742 ± 0.39,0.508 ± 0.072,0.9684 ± 0.0075,0.516 ± 0.72,0.841 ± 0.017,1.02 ± 0.019,0.942 ± 0.11,0.255 ± 0.17,0.636 ± 0.45,0.961 ± 0.21,0.918 ± 0.14
C=CC1=C(C(=O)O)N2C(=O)[C@@H](NC(=O)/C(=N/O)c3csc(N)n3)[C@H]2SC1,0.0537 ± 0.076,0.371 ± 0.1,0.963 ± 0.1,1.16 ± 0.24,0.769 ± 0.027,1.004 ± 0.0086,0.947 ± 0.08,0.119 ± 0.015,0.599 ± 0.41,0.943 ± 0.22,0.785 ± 0.086
CC1COc2c(C3(N)CC3)c(F)cc3c(=O)c(C(=O)O)cn1c23.CS(=O)(=O)O (centres undefined),0.0382 ± 0.054,0.57 ± 0.24,0.904 ± 0.083,0.511 ± 0.72,0.835 ± 0.011,0.898 ± 0.045,1.02 ± 0.16,0.879 ± 0.057,0.579 ± 0.4,1.07 ± 0.021,0.872 ± 0.013
COC1C=COC2(C)Oc3c(C)c(O)c4c(O)c(c(C=NN5CCN(C)CC5)c(O)c4c3C2=O)NC(=O)C(C)=CC=CC(C)C(O)C(C)C(O)C(C)C(OC(C)=O)C1C (centres undefined),0.468 ± 0.18,0.717 ± 0.33,0.8414 ± 0.0057,0.862 ± 0.32,0.507 ± 0.0061,0.288 ± 0.02,0.399 ± 0.0045,0.0919 ± 0.015,0.175 ± 0.081,0.464 ± 0.051,0.0875 ± 0.0034
CC(C)CCCC(=O)N[C@@H](CCNCS(=O)(=O)O)C(=O)N[C@H](C(=O)N[C@@H](CCNCS(=O)(=O)O)C(=O)N[C@H]1CCNC(=O)[C@H]([C@@H](C)O)NC(=O)[C@H](CCNCS(=O)(=O)O)NC(=O)[C@H](CCNCS(=O)(=O)O)NC(=O)[C@H](CC(C)C)NC(=O)[C@H](CC(C)C)NC(=O)[C@H](CCNCS(=O)(=O)O)NC1=O)[C@@H](C)O,0.555 ± 0.027,0.608 ± 0.27,1.01 ± 0.41,1.14 ± 0.27,0.8249 ± 0.007,1.0459 ± 0.00074,0.666 ± 0.056,0.723 ± 0.12,0.585 ± 0.35,0.903 ± 0.13,0.813 ± 0.041
Cl.O=C1CC2(CCCC2)CC(=O)N1CCCCN1CCN(c2ncccn2)CC1,0.812 ± 0.33,0.485 ± 0.034,0.999 ± 0.1,1.05 ± 0.045,0.81 ± 0.029,1.03 ± 0.042,1 ± 0.013,0.865 ± 0.1,0.609 ± 0.44,0.97 ± 0.21,0.83 ± 0.039
C=CC1=C(C(=O)O)N2C(=O)[C@@H](NC(=O)/C(=N\O)c3csc(N)n3)[C@H]2SC1,0.489 ± 0.086,0.523 ± 0.095,0.92 ± 0.15,1.13 ± 0.24,0.774 ± 0.038,0.988 ± 0.07,0.885 ± 0.068,0.212 ± 0.095,0.619 ± 0.42,0.981 ± 0.22,0.894 ± 0.077
O=c1[nH]c(=O)n(C2CC(O)C(CO)O2)cc1F (centres undefined),0.98 ± 0.053,0.557 ± 0.14,1.15 ± 0.19,1.2 ± 0.26,0.657 ± 0.14,1.09 ± 0.097,1.03 ± 0.036,0.856 ± 0.064,0.597 ± 0.4,0.931 ± 0.18,0.84 ± 0.0053
O=C1C=CC(=O)N1,0.511 ± 0.14,0.616 ± 0.23,0.848 ± 0.071,1 ± 0.3,0.801 ± 0.014,0.973 ± 0.066,0.814 ± 0.18,0.171 ± 0.052,0.533 ± 0.5,0.951 ± 0.22,0.83 ± 0.2
O=C(O)c1cn(C2CC2)c2cc(N3CCNCC3)c(F)cc2c1=O,0.0423 ± 0.06,0.645 ± 0.22,,0.688 ± 0.4,0.687 ± 0.18,1.09 ± 0.16,0.932 ± 0.065,0.705 ± 0.28,0.576 ± 0.41,0.991 ± 0.21,0.771 ± 0.006
Cl.O=C(O)c1cn(-c2ccc(F)cc2)c2cc(N3CCNCC3)c(F)cc2c1=O,0.0194 ± 0.027,0.484 ± 0.099,1.18 ± 0.41,1.19 ± 0.31,0.688 ± 0.12,0.955 ± 0.031,0.73 ± 0.11,0.698 ± 0.044,0.595 ± 0.41,0.919 ± 0.24,0.228 ± 0.089
COC1(NC(=O)C(C(=O)[O-])c2ccc(O)cc2)C(=O)N2C(C(=O)[O-])=C(CSc3nnnn3C)COC21.[Na+].[Na+] (centres undefined),1.04 ± 0.15,0.607 ± 0.17,1.25 ± 0.16,1.27 ± 0.34,0.693 ± 0.17,0.998 ± 0.085,1.02 ± 0.11,0.069 ± 0.017,0.584 ± 0.39,0.913 ± 0.23,0.848 ± 0.071

# Reference: the supplement of paper PMC9446081
